Only some compounds are listed: those with a hit (about 4% of all), similar ones and a draw of the others.
ADAM10 inh: inhibits human ADAM10; O14672; recombinant ADAM10, EDANS/DABCYL FRET peptide cleavage, 3 h; inhibition, % at 7 µM; 370,000 compounds, 0.62% hits; AID 720582;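 active means inhibition above a per-campaign cutoff equal to the mean of compounds falling between control-based bounds plus 3 SD, cut at about 20% in these data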
Target sequence (O14672 214-748 limits assumed): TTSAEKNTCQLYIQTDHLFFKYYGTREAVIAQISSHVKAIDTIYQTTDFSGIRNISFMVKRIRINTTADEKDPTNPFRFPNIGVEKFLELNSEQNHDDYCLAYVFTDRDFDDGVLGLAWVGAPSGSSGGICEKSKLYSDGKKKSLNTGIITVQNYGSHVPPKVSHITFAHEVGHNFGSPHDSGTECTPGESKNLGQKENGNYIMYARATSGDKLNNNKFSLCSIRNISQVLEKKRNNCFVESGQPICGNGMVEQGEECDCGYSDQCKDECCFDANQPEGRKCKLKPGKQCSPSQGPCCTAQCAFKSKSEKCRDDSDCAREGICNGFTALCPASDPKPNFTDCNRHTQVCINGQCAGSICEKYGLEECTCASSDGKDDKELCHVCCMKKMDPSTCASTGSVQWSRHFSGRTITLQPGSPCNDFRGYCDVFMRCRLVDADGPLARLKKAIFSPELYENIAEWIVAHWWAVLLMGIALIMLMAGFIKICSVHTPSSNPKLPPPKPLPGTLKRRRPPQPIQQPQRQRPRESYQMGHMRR
ADAM17 inh: inhibitors of human ADAM17; P78536; recombinant ADAM17, EDANS/DABCYL FRET peptide cleavage; inhibition, % at 6.95 µM; 370,000 compounds, 0.83% hits; AID 720648;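 active means inhibition above the mean of compounds lying between control limits plus 3 SD, set per campaign, cut at about 8.5% in these data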
FAS TE block: FAS thioesterase (human) inhibition | recombinant FAS-TE, OMFH fluorogenic substrate, fluorescence endpoint | AID 602261 | P49327 | 360,000 compounds, 0.67% hits | inhibition, % at 15 µM;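 active means compounds whose normalised, plate-corrected inhibition of enzyme fluorescence in the single-dose primary screen is 50% or more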
aDG glyco act: increases alpha dystroglycan glycosylation; Pro5-aDG cells, alpha-DG glycosylation AlphaScreen (IIH6); 0% Pro5, 100% B10-LARGE cell signal; activation, % at 10 µM; 360,000 compounds, 0.22% hits; AID 624168;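 active means activation of at least 8% versus controls, or a plate z-score of at least 8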;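 further: Pro5 are CHO cells carrying HIG-tagged alpha-DG that lacks glycosylation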
GRIN3A LBD mod: NR3A (human) ligand-binding domain modulation | NR3A LBD differential scanning fluorimetry, Tm shift; 0% = protein alone, 100% = glycine-bound protein | Tm shift relative to glycine control, % at 25 µM | 340,000 compounds, 2.5% hits;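 active means melting temperature shift of at least 10% of the positive control shift, at one fixed dose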
Hits are given with their value; - = inactive; . = no result shown.

SMILES	ADAM10 inh	ADAM17 inh	FAS TE block	aDG glyco act	GRIN3A LBD mod
Oc1c(Cl)cc(Cl)cc1/C=N/Nc1ncc(Br)cn1	-	-	-	-	-
CCc1csc(CNC(=O)C2CCC(=O)N(Cc3cccc(F)c3)C2)n1 (configuration not stated)	-	-	-	-	13.1
Nc1c2c(nc3sc4c(c13)CCCC4)-c1ccccc1CC2	-	-	-	-	22.5
CC1=NN(c2ccc(Cl)cc2)C(=O)/C1=C\c1cccn1-c1ccc(S(N)(=O)=O)cc1	-	-	-	-	22
Cn1nnc2cc(C(=O)Nc3ccccc3)ccc21	-	-	-	-	-
CCOC(=O)C1C(=O)NC(c2ccccc2)=NC1c1ccc(F)cc1 (configuration not stated)	-	-	-	-	-
OC[C@@H]1[C@@H](c2ccccc2)C(c2ccccc2)=NN1c1ccccc1	-	-	-	-	-
Cc1ccccc1CN1CCCCC(NC(=O)c2cccc(F)c2)C1=O (configuration not stated)	-	-	.	.	.
O=C(CCCOc1ccccc1)NCC1CCCO1 (configuration not stated)	-	-	-	-	-
COc1ccc(N2C(=O)N3[C@H](c4cccc(C)c4)[C@@H]4C(=O)N(Cc5ccccc5)C(=O)[C@@H]4[C@]3(Cc3ccccc3)C2=O)cc1	-	-	.	.	-
CC(C)(C)S(=O)N1Cc2cc(=O)n(Cc3ccccc3)cc2[C@H]1CCO (some centres not stated)	-	-	-	-	-
O=C1CC(SC(=Nc2ccccc2)Nc2ccccc2)C(=O)N1c1cccc(Cl)c1 (configuration not stated)	-	-	-	-	10
Cc1c(C(=O)N/N=C/c2ccc(Cl)cc2)[nH]c2ccc(Cl)cc12	-	-	-	-	26
COc1ccc(S(=O)(=O)NCCS(=O)(=O)N2CCN(c3ccccc3)CC2)cc1	-	-	-	-	19
COc1ccc(CC(=O)Nc2ccc(NC(=O)c3ccc(Br)cc3)cc2)cc1OC	-	-	-	-	-
COc1ccc(NC(=O)Nc2ncccc2C)cc1	-	-	-	-	-
C[C@H]1CN([C@@H](C)CO)C(=O)CCCn2nncc2CO[C@H]1CN(C)S(=O)(=O)c1ccc(Oc2ccccc2)cc1	-	-	-	-	.
CSc1ccccc1C(=O)C1CCCN(C(=O)c2cncs2)C1 (configuration not stated)	-	-	-	-	-
COc1cc([C@@H]2c3cc4c(cc3[C@@H](O)[C@H]3COC(=O)[C@H]23)OCO4)cc(OC)c1O[Si](C)(C)C(C)(C)C	-	-	-	-	11
COC(=O)c1ccccc1NC(=O)COC(=O)/C=C/c1cccs1	-	-	-	-	11.0
O=C(N/N=C/c1c[nH]c2ccccc12)c1cccc([N+](=O)[O-])c1	-	-	-	-	24.7
Cc1ccc(NC(=O)Cn2nnc(C(=O)NCc3cccs3)c2N)cc1Cl	-	-	-	-	16.3
Cc1nc(Cl)sc1C(=O)Nc1cc(F)cc(F)c1	-	-	-	-	-
O=C(Nc1ccc(C(F)(F)F)cc1)c1cc(-c2cccnc2)nc2ccc(Br)cc12	-	-	-	-	33.7
c1ccc(-c2ccn3nnnc3n2)cc1	-	-	-	-	-
SMILES	ADAM10 inh	ADAM17 inh	FAS TE block	aDG glyco act	GRIN3A LBD mod
Oc1ccc(C[C@H]2CNC(=S)N2CC2CCCN2C[C@H](Cc2ccccc2)N2C[C@H](Cc3ccc(O)cc3)N(CC3CCCCCC3)C2=S)cc1 (some centres not stated)	-	-	-	-	33
Cc1cc(NC(=S)N(CCCN2CCOCC2)Cc2ccco2)ccc1Cl	-	-	-	-	13
Cc1cc(C(=O)Nc2ccc(OCc3ccccc3)cc2)c(C)o1	-	-	-	-	19
O=C(NC1CCCCC1)[C@@H]1CC=C[C@@H]2CCN(C3CCCCC3)C(=O)[C@@H]21	-	-	-	-	-
O=C(Nc1ccc(F)cc1)C(c1ccccc1)N1CCN(CC(=O)N2CCCC2)CC1 (configuration not stated)	-	-	-	-	-
COc1ccc(C)cc1NC1=C(Cl)C(=O)N(C2CCCCC2)C1=O	-	-	-	-	-
Nc1cccc(CCc2nc3cc4ccccc4cc3[nH]2)c1	-	-	-	-	-
O=C(/C=C/c1ccccc1)Nc1ccc2c(c1)C(=O)NC2=O	-	-	-	-	14
CC(=O)c1cccc(NS(=O)(=O)c2ccc(N/C=C/C(=O)c3ccc(F)cc3)cc2)c1	-	-	-	-	18
O=c1c2ccc(Cl)cc2nc2n1CC/C2=C\c1cccc(O)c1	-	-	-	-	23
COc1ccc(COC(=O)C2CCN(S(=O)(=O)c3ccc(Cl)cc3)CC2)cc1	-	-	-	-	-
O=C(CCNC(=O)c1ccc([N+](=O)[O-])cc1)Nc1cccc(S(=O)(=O)N2CCCCCC2)c1	-	-	-	-	-
Cc1ccc(N2C(=O)C(c3c(C)[nH]n(-c4ccccc4)c3=O)(C(F)(F)F)C3=C2CC(C)(C)CC3=O)cc1 (configuration not stated)	-	-	-	-	-
O=C(N/N=C/c1c[nH]c2ccccc12)c1ccc2c(c1)OCCO2	-	-	-	-	10.9
Oc1ccc(Nc2nc3ccccc3nc2Nc2ccc(O)cc2)cc1	.	.	-	-	16.7
Cn1[nH]c(=O)c2ccccc2c1=O	-	-	-	-	-
COc1cc(/C=C2\SC(=S)N(Nc3ccccc3)C2=O)ccc1O	-	-	-	-	11
O=C(/C=C/c1ccc(O)cc1)c1ccc(O)cc1O	-	-	-	-	27.7
COc1ccc(C=NNC(=S)NN=Cc2ccc(OC)c(OC)c2)cc1OC	-	-	-	-	-
COc1cc(/C=N/NC(=O)c2nnn(-c3nonc3N)c2C(C)C)ccc1OCc1ccc(F)cc1	-	-	-	-	31
COc1ccc(NC(=O)Nc2ccc(F)c(Cl)c2)cc1	-	-	-	-	31
O=C(COC(=O)/C=C/c1cccs1)Nc1ccc(F)cc1	-	-	-	-	16.1
O=C(Nc1cc(S(=O)(=O)N2CCOCC2)ccc1N1CCCC1)c1cc2c(s1)CCCC2	-	-	.	.	.
COc1ccc(CC(=O)Nc2cccc(SC)c2)cc1	-	-	-	-	15.9
O=C(NNc1ccccc1[N+](=O)[O-])Nc1ccc(Cl)c(Cl)c1	-	-	-	-	15
SMILES	ADAM10 inh	ADAM17 inh	FAS TE block	aDG glyco act	GRIN3A LBD mod
O=C(Cn1cc(/C=N/NC(=O)c2cccc3ccccc23)c2ccccc21)Nc1ccc(F)cc1	-	-	-	-	-
COc1cc(C(=O)NCc2nc(C)cs2)ccc1OC1CCN(C(C)=O)CC1	-	-	-	-	11.7
CC(C)c1cccc(C(C)C)c1OC(=O)[C@H]1OC(C(C)(C)C)=C[C@@H]1c1ccccc1	-	-	-	-	15.7
COc1cccc(CC(=O)OCC(=O)c2cc(OC)c(OC)c(OC)c2)c1	-	-	-	-	-
O=C(Nc1cccc(Cl)c1)Nc1csc([N+](=O)[O-])c1	-	-	-	-	31.1
COc1ccc(N2CCN(C(=O)Cc3csc(NC(=O)Nc4ccccc4OC)n3)CC2)cc1	-	-	-	-	-
CC(C)(C=O)C1=CC(=O)c2ccccc2C1=O	-	-	-	-	11
Cc1cc(C)nc(NS(=O)(=O)c2ccc(NC(=O)CN3C(=O)S/C(=C\c4ccccc4)C3=O)cc2)n1	-	-	-	-	11
O=C1CSC(=S)N1c1cccc(Cl)c1	-	-	-	-	-
